This is a sample that favours compounds with a hit; in the whole collection about 8% have one here.
KB-V1 MDR tox – KB-V1 MDR subline cytotoxicity; Potency, µM (highest dose often 46.1 µM), hits mostly cytotoxic; AID 1347076; KB-V1 MDR cells viability, CellTiter-Glo, 72 h; 400,000 tested, 3.4% active; also: % is scaled to controls: 0 for no effect and ±100 for the full control effect; nearly all actives have a fitted effect of over 60% in size
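KB-V1 MDR subline cells in DMEM (phenol-red free, 10% FBS) exposed to compounds in qHTS concentration series for 72 h at 37 degrees C. Viability read by CellTiter-Glo luminescence; concentration-effect curves fitted after normalization and correction.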
HT1080 IDH1KD tx – toxicity to HT-1080 IDH1 knockdown cells (counter line); 360,000 tested, 2% active; Potency, µM (highest dose often 46.1 µM), for the others: at the highest dose activity, negative = toxicity, hits mostly cytotoxic; HT-1080 IDH1 knockdown viability, ATP luminescence, 48 h;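 also: 0% = DMSO wells and -100% = cell-free medium wells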
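IDH1KD HT-1080 cells, 750/well, RPMI + 5% FBS; compound pinned after 2 h settling; 48 h, 37 °C; CellTiter-Glo luminescence; % activity normalised to DMSO and no-cell wells; curves fitted, classed by r2 and efficacy.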
HT1080NT lethal – kills 2HG-producing HT-1080-NT fibrosarcoma cells | HT-1080-NT fibrosarcoma viability, CellTiter-Glo ATP luminescence, 48 h | Potency, µM (titrated, usually from 46.1 µM), inactives show at the top dose activity, negative = less viability, most hits filed as cytotoxic | 360,000 tested, 1.6% active;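 also: NT is the 2HG producing partner of a matched IDH1 knockdown line; 0% = DMSO-treated cells and -100% = media-only wells without cells; nearly all actives have a fitted effect of over 55% in size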
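750 cells/well, RPMI + 5% FBS; 2 h settle, compound pin-transfer, 48 h at 37 degrees C. CellTiter-Glo 10 min RT, luminescence. Normalized to DMSO and media-only wells.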
MCF10A rereplic – induces DNA re-replication in MCF 10a normal breast cells; 350,000 tested, 2.9% active; Potency, µM (highest dose often 46.1 µM), inactives show at the highest dose activity, positive = re-replication, hits mostly activators; MCF 10A DNA re-replication, Hoechst nuclear intensity, 48 h; also: % of control where 0% means no effect; nearly all actives have a fitted effect of over 50% in size
KB-3-1 tox – kills parental KB-3-1 adenocarcinoma cells; Potency, µM (titrated, usually from 46.1 µM), actives largely listed as cytotoxic; 400,000 tested, 1.4% active; KB-3-1 viability, CellTiter-Glo ATP luminescence, 72 h; AID 1347075; also: % is scaled to controls: 0 for no effect and ±100 for the full control effect; nearly all actives have a fitted effect of over 60% in size
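Here the drug-naive KB-3-1 line serves as comparator for MDR sub-line selectivity; cells received compound titrations, 72 h at 37 °C, then CellTiter-Glo readout.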
SW480 rereplic – induces DNA re-replication in SW480 colon adenocarcinoma cells | Potency, µM (doses to about 46.1 µM), for the others: at the top dose re-replication activation, hits mostly activators | 340,000 tested, 1.8% active | SW480 DNA re-replication, Hoechst DNA content imaging, 48 h | AID 624297; also: % of control where 0% means no effect; nearly all actives have a fitted effect of over 55% in size
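SW480 cells exposed to compounds for 48 hr at 37 C, 5% CO2, then Hoechst-stained 40 min. Nuclear DNA content imaged by fluorescence scanning (405 nm excitation, 500-530 nm emission); re-replication scored as increased high-intensity nuclei.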
* marks the source's active call; other numbers are inactive results; i = inactive; ? = inconclusive; . = no result shown; ! = not confirmed by another sample; [ ] = dose if it differs, or a comment. Calls follow the shape of the dose curve; as a rule, active = well fitted curve in the direction sought with a large enough effect; inconclusive = small, poorly fitted or top-dose-only effect, or another doubt; inactive = no such curve, though single readings can be large; an effect the other way counts as inactive or inconclusive. Potency is read from the fitted curve at half-maximal effect.

SMILES	KB-V1 MDR tox	HT1080 IDH1KD tx	HT1080NT lethal	MCF10A rereplic	KB-3-1 tox	SW480 rereplic
O=C1Cc2ccccc2Sc2cc(OCCCN3CCCCC3)ccc21	?	7%	-3%	?	i	23µM*
O=C(Nc1cccnc1)c1cc(-c2cccnc2)nc2ccc(Br)cc12	i	-1%	-2%	-22%	i	1%
Cc1ccc2oc(-c3cccc(NC(=O)Cc4cccs4)c3)nc2c1	i	-1%	-3%	15µM*	i	2%
S=c1[nH]nc(Cc2ccccc2)n1Cc1ccco1	?	?	35µM*	-5%	i	-6%
CN(C)CCSc1nc(-c2ccccc2)nc2c1COC(C)(C)C2	10µM*	?	?	20%	i	-4%
O=C1Nc2ccc(Br)cc2/C1=C/C(=O)c1ccc2c(c1)OCO2	?	?	?	3.7µM*	?	?
CCC(CC)c1nnc(NC(=O)C2CC(=O)N(c3ccc4c(c3)OCCO4)C2)s1 (centres undefined)	21µM*	11%	-6%	5%	i	2%
O=C(COc1ccc2oc3c(c2c1)CCCC3)Nc1ccc(Cl)cc1	i	.	.	.	i	.
Cc1ccc(NC(=O)c2cc(N(C)C)ccc2[P+](=O)O)cc1	i	2%	0%	12µM*	i	?
Cc1cccc(NC(=O)CSc2ncc(-c3ccc(Br)cc3)[nH]2)c1	i	.	.	.	i	.
COc1ccc2oc(=O)c(C(=O)Nc3ccccc3O)cc2c1	i	-1%	1%	3%	i	-2%
CC(C)C(=O)NNc1ccccc1	i	-8%	?	4%	i	2%
Cc1cc(NC2CCCCC2)nc(NCc2ccccc2)n1	i	?	?	?	?	15µM*
COc1ccc(NCC(=O)N/N=C/c2c(C)nn(Cc3ccccc3)c2Cl)cc1	12µM*	11%	6%	7%	i	0%
OCCN(CCO)c1nc(N2CCCCC2)c2nc(N(CCO)CCO)nc(N3CCCCC3)c2n1	.	-26%	?	7µM*	.	12µM*!
CC(C)N=C(NC#N)SCc1ccccc1F	?	-1%	-3%	-18%	i	-1%
COC1=CC(=O)C[C@@H](C)[C@]12Oc1c(Cl)c(OC)cc(OC)c1C2=O	?	?	?	?	i	?
Cc1ccc(S(=O)(=O)N2CCCCC2CCNC(=O)C(=O)Nc2ccccc2F)cc1 (centres undefined)	5.8µM*	-1%	-4%	17%	7.3µM*	26%
CCCN1C(=O)/C(=C/c2ccc(C)s2)SC1=Nc1ccc(OC)cc1	?	13%	5%	5%	i	-3%
CCOC(=O)c1[nH]c2ccccc2c1NC(=O)c1cc(OC)c(OC)c(OC)c1	i	-13%	5%	-2%	i	-6%
N#CCSc1nnc(COc2ccccc2)n1-c1ccccc1	23µM*	5%	15%	17%	i	-1%
CCN(Cc1ccccc1)C(=O)c1ccccc1C	?	2%	6%	8%	i	-5%
Cc1ccc2c(c1)c1c(c(=O)n(-c3ccccc3)c(=O)n1Cc1ccccc1C)n2C	i	.	.	.	i	.
CCCCCCc1cc2cc(C(=O)OCC)c(=O)oc2cc1O	i	-11%	2%	?	i	1.3µM*
Cc1nc2ncnn2c(N2CCCC(C(=O)Nc3ccccc3Br)C2)c1C (centres undefined)	10µM*	-26%	-18%	4%	i	-7%
SMILES	KB-V1 MDR tox	HT1080 IDH1KD tx	HT1080NT lethal	MCF10A rereplic	KB-3-1 tox	SW480 rereplic
CC(=O)c1ccc(NC(=O)c2c3c(nc4ccccc24)C(=O)N(C2CCCCC2)C3)cc1	i	.	.	.	i	.
CN1CCN(NC(=O)c2cc(-c3ccc(Br)s3)nc3ccccc23)CC1	i	23µM*	21µM*	23µM*	i	?
Cc1ccc(-c2cn3c(n2)sc2cc(C(=O)NC4CCCCCC4)ccc23)cc1	i	.	.	.	i	.
Cc1nc(NCC2CCCO2)c2nnn(Cc3ccccc3Cl)c2n1 (centres undefined)	i	-27%	-1%[9.24 µM]	-4%	i	-3%
CCOC(=O)N1CCN(C(=O)C2CCN(C(=O)c3cc4sccc4n3CC)CC2)CC1	i	0%	3%	-3%	i	-8%
CCCn1c(=O)c2ccccc2n2c(SCC(=O)N3CCc4ccccc4C3)nnc12	2.9µM*	-3%	1%	-4%	i	-3%
CCN(CC)c1cc(C)c2cc(NC(=O)c3ccccc3Cl)ccc2n1	i	.	.	.	?	.
Cc1ccc(NC(=O)CSc2nc3ccc(NC(=O)CCc4ccccc4)cc3s2)cc1	i	.	.	.	i	.
Cc1cc(-c2nn(-c3ccccc3F)cc2CN2CCN(c3ccccn3)CC2)c(C)s1	16µM*	?	-4%	?	i	-33%[1.84 µM]
Cc1c(C(=O)N(Cc2ccc(Cl)cc2)C2CCS(=O)(=O)C2)oc2ccccc12 (centres undefined)	8.2µM*	-24%	?	1%	?	-9%
COc1cc(NC(=O)c2ccc(F)cc2)c(OC)cc1Cl	i	-11%	-6%	9%	i	-12%
O=C(O)CCc1ccc(-c2ccc(Br)cc2)n1-c1ccccc1O	i	.	.	.	i	.
CN(C(=O)CSc1ncnc2sccc12)C1CCS(=O)(=O)C1 (centres undefined)	?	-1%	13%	-2%	i	?
NNc1nc(-c2ccccc2)cc(-c2ccccc2O)n1	5.2µM*	13µM*	?	?	?	?
Cc1ccc(Nc2ncccc2C(=O)O)cc1C	i	-2%	1%	5%	i	-31%
C=CCOc1ccc(Br)cc1/C=C1/SC(=Nc2ccc(C(=O)O)cc2)NC1=O	i	9%	8%	8.2µM*	?	-12%
Cc1ccc(C(=O)/C=C\NCc2ccccc2)cc1	i	4%	7%	?	i	-10%
CCOc1ccccc1N(C(=O)c1snc(C(N)=O)c1N)C(C(=O)NCCC(C)C)c1ccco1 (centres undefined)	13µM*	0%	-11%	19%	i	16%
O=C(Nc1ccccc1C(=O)OCc1cc(=O)n2nc(C3CC3)sc2n1)c1cccc(Cl)c1	i	.	.	.	i	.
COc1ccc(C)cc1NC(=O)CN(C)S(=O)(=O)c1cnc[nH]1	i	0%	0%	23µM*	i	?

Screening results from PubChem BioAssay.
